# Experimental data from the supplement of paper PMC6897291.
# What was measured:
# U-2932 [1] = test: growth inhibition by drug alone (1 - RLU/untreated control) (fraction); higher = stronger inhibition; conditions: 177Lu-lilotomab satetraxetan 0 ug/ml
# How it was run: (§1)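 Compound doses on the pre-printed Selleck Cambridge Cancer Compound library plates were 10/100 nM for RIVA cells and 10/1,000 nM for U-2932 cells, seeded at 3,000 cells/well. Before seeding, cells were washed after 18 h with or without a radiolabelled anti-CD37 antibody conjugate (~600 MBq/mg; 0.5 µg/ml RIVA, 1 µg/ml U-2932). Growth inhibition was derived from RealTime-Glo luminescence relative to untreated no-drug control wells. Readings were taken daily starting on day 3, each after 1 h at 37°C, and each well's RLU was divided by the mean of 48 such wells per plate and subtracted from 1.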
# RIVA [2] = test: as above; conditions: 177Lu-lilotomab satetraxetan 0 ug/ml
# How it was run: as §1
# U-2932 [3] = test: growth inhibition by drug plus 177Lu-lilotomab satetraxetan (1 - RLU/untreated control) (fraction); higher = stronger inhibition; conditions: 177Lu-lilotomab satetraxetan 1 ug/ml
# How it was run: as §1
# RIVA [4] = test: as above; conditions: 177Lu-lilotomab satetraxetan 0.5 ug/ml
# How it was run: as §1
smiles,measurement,setting,value
O=c1[nH]nc(Sc2ncc([N+](=O)[O-])s2)n1-c1ccc2c(c1)OCCO2,growth inhibition by drug alone,"U-2932 [1]; 10 nM, time (day): 3",-0.0286
same,growth inhibition by drug alone,"U-2932 [1]; 10 nM, time (day): 4",-0.0355
same,growth inhibition by drug alone,"U-2932 [1]; 10 nM, time (day): 5",-0.112
same,growth inhibition by drug alone,"U-2932 [1]; 10 nM, time (day): 6",-0.247
same,growth inhibition by drug alone,"U-2932 [1]; 1000 nM, time (day): 3",-0.00347
same,growth inhibition by drug alone,"U-2932 [1]; 1000 nM, time (day): 4",0.024
same,growth inhibition by drug alone,"U-2932 [1]; 1000 nM, time (day): 5",-0.0622
same,growth inhibition by drug alone,"U-2932 [1]; 1000 nM, time (day): 6",-0.12
same,growth inhibition by drug alone,"RIVA [2]; 10 nM, time (day): 3",0.00609
same,growth inhibition by drug alone,"RIVA [2]; 10 nM, time (day): 4",-0.0273
same,growth inhibition by drug alone,"RIVA [2]; 10 nM, time (day): 5",-0.0872
same,growth inhibition by drug alone,"RIVA [2]; 10 nM, time (day): 6",-0.35
same,growth inhibition by drug alone,"RIVA [2]; 100 nM, time (day): 3",-0.0796
same,growth inhibition by drug alone,"RIVA [2]; 100 nM, time (day): 4",-0.0567
same,growth inhibition by drug alone,"RIVA [2]; 100 nM, time (day): 5",-0.0833
same,growth inhibition by drug alone,"RIVA [2]; 100 nM, time (day): 6",-0.162
same,growth inhibition by drug plus 177Lu-lilotomab satetraxetan,"U-2932 [3]; 10 nM, time (day): 3",0.0134
same,growth inhibition by drug plus 177Lu-lilotomab satetraxetan,"U-2932 [3]; 10 nM, time (day): 4",0.0456
same,growth inhibition by drug plus 177Lu-lilotomab satetraxetan,"U-2932 [3]; 10 nM, time (day): 5",0.0435
same,growth inhibition by drug plus 177Lu-lilotomab satetraxetan,"U-2932 [3]; 10 nM, time (day): 6",0.142
same,growth inhibition by drug plus 177Lu-lilotomab satetraxetan,"U-2932 [3]; 1000 nM, time (day): 3",0.369
same,growth inhibition by drug plus 177Lu-lilotomab satetraxetan,"U-2932 [3]; 1000 nM, time (day): 4",0.406
same,growth inhibition by drug plus 177Lu-lilotomab satetraxetan,"U-2932 [3]; 1000 nM, time (day): 5",0.362
same,growth inhibition by drug plus 177Lu-lilotomab satetraxetan,"U-2932 [3]; 1000 nM, time (day): 6",0.409
same,growth inhibition by drug plus 177Lu-lilotomab satetraxetan,"RIVA [4]; 10 nM, time (day): 3",0.41
same,growth inhibition by drug plus 177Lu-lilotomab satetraxetan,"RIVA [4]; 10 nM, time (day): 4",0.525
same,growth inhibition by drug plus 177Lu-lilotomab satetraxetan,"RIVA [4]; 10 nM, time (day): 5",0.54
same,growth inhibition by drug plus 177Lu-lilotomab satetraxetan,"RIVA [4]; 10 nM, time (day): 6",0.553
same,growth inhibition by drug plus 177Lu-lilotomab satetraxetan,"RIVA [4]; 100 nM, time (day): 3",0.424
same,growth inhibition by drug plus 177Lu-lilotomab satetraxetan,"RIVA [4]; 100 nM, time (day): 4",0.457
same,growth inhibition by drug plus 177Lu-lilotomab satetraxetan,"RIVA [4]; 100 nM, time (day): 5",0.468
same,growth inhibition by drug plus 177Lu-lilotomab satetraxetan,"RIVA [4]; 100 nM, time (day): 6",0.445
CNC(=O)c1ccc(N2C(=S)N(c3ccc(C#N)c(C(F)(F)F)c3)C(=O)C2(C)C)cc1F [MDV3100 (Enzalutamide)],growth inhibition by drug alone,"U-2932 [1]; 10 nM, time (day): 3",0.0921
same,growth inhibition by drug alone,"U-2932 [1]; 10 nM, time (day): 4",0.0374
same,growth inhibition by drug alone,"U-2932 [1]; 10 nM, time (day): 5",-0.126
same,growth inhibition by drug alone,"U-2932 [1]; 10 nM, time (day): 6",-0.107
same,growth inhibition by drug alone,"U-2932 [1]; 1000 nM, time (day): 3",0.019
same,growth inhibition by drug alone,"U-2932 [1]; 1000 nM, time (day): 4",0.0335
same,growth inhibition by drug alone,"U-2932 [1]; 1000 nM, time (day): 5",-0.0413
same,growth inhibition by drug alone,"U-2932 [1]; 1000 nM, time (day): 6",-0.0245
same,growth inhibition by drug alone,"RIVA [2]; 10 nM, time (day): 3",0.0909
same,growth inhibition by drug alone,"RIVA [2]; 10 nM, time (day): 4",0.0471
same,growth inhibition by drug alone,"RIVA [2]; 10 nM, time (day): 5",0.0315
same,growth inhibition by drug alone,"RIVA [2]; 10 nM, time (day): 6",-0.246
same,growth inhibition by drug alone,"RIVA [2]; 100 nM, time (day): 3",-0.0634
same,growth inhibition by drug alone,"RIVA [2]; 100 nM, time (day): 4",-0.143
same,growth inhibition by drug alone,"RIVA [2]; 100 nM, time (day): 5",-0.144
same,growth inhibition by drug alone,"RIVA [2]; 100 nM, time (day): 6",-0.21
same,growth inhibition by drug plus 177Lu-lilotomab satetraxetan,"U-2932 [3]; 10 nM, time (day): 3",0.0217
same,growth inhibition by drug plus 177Lu-lilotomab satetraxetan,"U-2932 [3]; 10 nM, time (day): 4",0.0789
same,growth inhibition by drug plus 177Lu-lilotomab satetraxetan,"U-2932 [3]; 10 nM, time (day): 5",0.128
same,growth inhibition by drug plus 177Lu-lilotomab satetraxetan,"U-2932 [3]; 10 nM, time (day): 6",0.16
same,growth inhibition by drug plus 177Lu-lilotomab satetraxetan,"U-2932 [3]; 1000 nM, time (day): 3",0.0172
same,growth inhibition by drug plus 177Lu-lilotomab satetraxetan,"U-2932 [3]; 1000 nM, time (day): 4",0.0892
same,growth inhibition by drug plus 177Lu-lilotomab satetraxetan,"U-2932 [3]; 1000 nM, time (day): 5",0.116
same,growth inhibition by drug plus 177Lu-lilotomab satetraxetan,"U-2932 [3]; 1000 nM, time (day): 6",0.182
same,growth inhibition by drug plus 177Lu-lilotomab satetraxetan,"RIVA [4]; 10 nM, time (day): 3",0.559
same,growth inhibition by drug plus 177Lu-lilotomab satetraxetan,"RIVA [4]; 10 nM, time (day): 4",0.587
same,growth inhibition by drug plus 177Lu-lilotomab satetraxetan,"RIVA [4]; 10 nM, time (day): 5",0.59
same,growth inhibition by drug plus 177Lu-lilotomab satetraxetan,"RIVA [4]; 10 nM, time (day): 6",0.602
same,growth inhibition by drug plus 177Lu-lilotomab satetraxetan,"RIVA [4]; 100 nM, time (day): 3",0.519
same,growth inhibition by drug plus 177Lu-lilotomab satetraxetan,"RIVA [4]; 100 nM, time (day): 4",0.555
same,growth inhibition by drug plus 177Lu-lilotomab satetraxetan,"RIVA [4]; 100 nM, time (day): 5",0.553
same,growth inhibition by drug plus 177Lu-lilotomab satetraxetan,"RIVA [4]; 100 nM, time (day): 6",0.556
